From PubChem BioAssay (NCI) come the findings set out here.

Test [1] is described as follows: NCI Yeast Anticancer Drug Screen. Data for the rad50 strain (AID 155).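 Also: 0% = growth of vehicle-only cultures of the same strain.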 The following applies: S. cerevisiae rad50 strain growth inhibition, active compounds read high. An outline of the steps:
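Cells are treated with compound, grown, and their growth is then scored against vehicle-only cultures of the same repair-deficient yeast strain.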

Test [2] can be described thus: NCI Yeast Anticancer Drug Screen. Data for the mec2-1 strain (AID 157). The following applies: S. cerevisiae mec2-1 strain, active compounds read high. In outline:
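Test agents were screened against the mec2-1 yeast strain, with defined DNA repair or cell cycle alteration. Growth was scored as inhibition against vehicle-only controls.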

Test [3] is described as follows: NCI Yeast Anticancer Drug Screen. Data for the sgs1 mgt1 strain (AID 161).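 Also: 0% = growth of cultures given vehicle only.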 The following applies: S. cerevisiae sgs1 mgt1 strain, active compounds read high. An outline of the steps: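 Genetically altered yeast, compound exposure, growth inhibition relative to vehicle.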
Test [4] in a line: NCI Yeast Anticancer Drug Screen. Data for the cln2 rad14 strain (AID 165).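 Also: 0% = growth equal to vehicle treated cultures.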 The following applies: S. cerevisiae cln2 rad14 strain, active compounds read high. In outline: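 Growth of compound-exposed yeast (cln2 rad14 genotype) measured and expressed as inhibition relative to vehicle.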
A short description of test [5]: NCI Yeast Anticancer Drug Screen. Data for the bub3 strain (AID 167). The following applies: S. cerevisiae bub3 mutant strain, active compounds read high. In outline: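 Part of a panel of yeast mutants defective in DNA damage repair or cell cycle regulation. Each strain is grown with compound, and inhibition is calculated relative to solvent-treated cultures.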
Test [6] can be described thus: NCI Yeast Anticancer Drug Screen. Data for the mlh1 rad18 strain (AID 175). The following applies: S. cerevisiae mlh1 rad18 strain growth inhibition, active compounds read high. An outline of the steps: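 In this whole-cell yeast screen, a strain with altered DNA damage repair is challenged with compound, and its growth is measured against matched vehicle-treated controls.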

Where [7] appears, read: at 5.0 µM (retest, dose inferred, filed as 0.5).
The mark [8] stands for this setting: at 50.0 µM (retest, dose inferred, filed as 5.0).

Structures are written as SMILES. Compounds without any hit were thinned out: in the full panel of roughly 79,000, 15% have a hit. Values without a mark were called inactive. Activity calls are given as the source filed them. Rule as the data show it: active = growth inhibition above about 70%; inactive = the rest.

Take `CCOC(=O)C(=N\Nc1cccc(C)c1C)/C(C)=N\NC(N)=S`: the growth inhibition in test [1] (setting [7]) is 3%; in test [1] (setting [8]), 35%; in test [1] (at 50.0 µM) it was 70.2% (active); in test [2] (setting [7]), 9%; in test [2] (setting [8]), 56%; in test [2] (at 50.0 µM) it was 38.2%. The growth inhibition is 32% in test [3] (setting [7]); 76% (active) in test [3] (setting [8]); 75.8% (active) in test [3] (at 50.0 µM); -6% in test [4] (setting [7]); 14% in test [4] (setting [8]); 64.1% in test [4] (at 50.0 µM). Further, the growth inhibition in test [5] (setting [7]) was 3%; in test [5] (setting [8]), 34%; in test [5] (at 50.0 µM) it was 59.7%; in test [6] (setting [7]) it was 30%; in test [6] (setting [8]) it was 81% (active); in test [6] (at 50.0 µM), 81.1% (active).

Regarding `CCOc1ccc2nc3cc(Cl)ccc3[n+](C)c2c1`, the growth inhibition in test [1] (setting [7]) is 20%; in test [1] (setting [8]), 79% (active); in test [1] (at 50.0 µM), 85.2% (active); in test [2] (setting [7]) it was 14%; in test [2] (setting [8]) it was 87% (active); in test [2] (at 50.0 µM), 87.3% (active). The growth inhibition in test [3] (setting [7]) was 15%; in test [3] (setting [8]), 87% (active); in test [3] (at 50.0 µM) it was 82.8% (active); in test [4] (setting [7]) it was 10%; in test [4] (setting [8]), 74% (active); in test [4] (at 50.0 µM), 72.7% (active). The growth inhibition in test [5] (setting [7]) was 32%; in test [5] (setting [8]), 88% (active); in test [5] (at 50.0 µM) it was 83.9% (active); in test [6] (setting [7]), 15%; in test [6] (setting [8]), 81% (active); in test [6] (at 50.0 µM) it was 86.7% (active).

Take `CC1(C)C2CCC(C2)C1OC(=O)c1ccccc1C(=O)O` (stereo not given): the growth inhibition in test [1] (setting [7]) was -7%; in test [1] (setting [8]), 11%; in test [1] (at 50.0 µM), 1.45%; in test [2] (setting [7]), -2%; in test [2] (setting [8]) it was 0%; in test [2] (at 50.0 µM), 12.9%. Moreover, the growth inhibition is -5% in test [3] (setting [7]); 6% in test [3] (setting [8]); -6.05% in test [3] (at 50.0 µM); 10% in test [4] (setting [7]); 15% in test [4] (setting [8]); 76.2% (active) in test [4] (at 50.0 µM). Moreover, the growth inhibition in test [5] (setting [7]) was -2%; in test [5] (setting [8]), 26%; in test [5] (at 50.0 µM), 71% (active); in test [6] (setting [7]) it was -21%; in test [6] (setting [8]) it was 6%; in test [6] (at 50.0 µM) it was 32.7%.

As to `O/N=C1\c2ccccc2-c2ccc(Cl)cc21`, the growth inhibition is 6% in test [1] (setting [7]); 35% in test [1] (setting [8]); 60.5% in test [1] (at 50.0 µM); -5% in test [2] (setting [7]); 34% in test [2] (setting [8]); 50.5% in test [2] (at 50.0 µM). For the same molecule, the growth inhibition in test [3] (setting [7]) was 3%; in test [3] (setting [8]), 60%; in test [3] (at 50.0 µM), 87.4% (active); in test [4] (setting [7]) it was -4%; in test [4] (setting [8]) it was 27%; in test [4] (at 50.0 µM), 41.4%. In addition, the growth inhibition in test [5] (setting [7]) was -4%; in test [5] (setting [8]), 28%; in test [5] (at 50.0 µM) it was 74.3% (active); in test [6] (setting [7]) it was 8%; in test [6] (setting [8]), 36%; in test [6] (at 50.0 µM), 79% (active).

Turning to `C/C(=N/NC(N)=O)C1CC(CCC2([N+](=O)[O-])CCC(C)(O)C(/C(C)=N\NC(N)=O)C2)([N+](=O)[O-])CCC1(C)O` (stereo not given), the growth inhibition in test [1] (setting [7]) is 5%; in test [1] (setting [8]), -5%; in test [1] (at 50.0 µM), 10.6%; in test [2] (setting [7]), 4%; in test [2] (setting [8]) it was 0%; in test [2] (at 50.0 µM), 14.1%. Besides, the growth inhibition was 3% in test [3] (setting [7]); -1% in test [3] (setting [8]); -6.4% in test [3] (at 50.0 µM); 5% in test [4] (setting [7]); -7% in test [4] (setting [8]); 9.6% in test [4] (at 50.0 µM). Also, the growth inhibition in test [5] (setting [7]) is 7%; in test [5] (setting [8]), -3%; in test [5] (at 50.0 µM), 96.7% (active); in test [6] (setting [7]) it was 1%; in test [6] (setting [8]), 3%; in test [6] (at 50.0 µM) it was 2.1%.

For `CCCCCCCCCCCCCCCCCC(=O)OCCN1C(=O)c2ccccc2C1=O`, the growth inhibition in test [1] (setting [7]) is -1%; in test [1] (setting [8]), 4%; in test [1] (at 50.0 µM), -5.4%; in test [2] (setting [7]), 10%; in test [2] (setting [8]), -10%; in test [2] (at 50.0 µM), 9.15%. Besides, the growth inhibition was 5% in test [3] (setting [7]); 12% in test [3] (setting [8]); 17.7% in test [3] (at 50.0 µM); -1% in test [4] (setting [7]); -6% in test [4] (setting [8]); 71.7% (active) in test [4] (at 50.0 µM). In addition, the growth inhibition was -4% in test [5] (setting [7]); -8% in test [5] (setting [8]); 44% in test [5] (at 50.0 µM); -2% in test [6] (setting [7]); -11% in test [6] (setting [8]); 43.3% in test [6] (at 50.0 µM).

Turning to `Cc1c(-c2ccccc2)ccnc1/C=N/NS(=O)(=O)c1ccccc1`, the growth inhibition was 0% in test [1] (setting [7]); -4% in test [1] (setting [8]); 42% in test [1] (at 50.0 µM); -1% in test [2] (setting [7]); 15% in test [2] (setting [8]); 22.9% in test [2] (at 50.0 µM). Moreover, the growth inhibition in test [3] (setting [7]) was 4%; in test [3] (setting [8]) it was 38%; in test [3] (at 50.0 µM), 82% (active); in test [4] (setting [7]), -3%; in test [4] (setting [8]), -6%; in test [4] (at 50.0 µM), 35.3%. Also, the growth inhibition in test [5] (setting [7]) is -8%; in test [5] (setting [8]), -3%; in test [5] (at 50.0 µM), 39.1%; in test [6] (setting [7]), -3%; in test [6] (setting [8]) it was 28%; in test [6] (at 50.0 µM) it was 52.2%.

In the case of `CC(C)(CCCCC(C)(C)NCC1COc2ccccc2O1)NCC1COc2ccccc2O1` (stereo not given), the growth inhibition in test [1] (setting [7]) was 3%; in test [1] (setting [8]), 73% (active); in test [1] (at 50.0 µM), 94.6% (active); in test [2] (setting [7]) it was -8%; in test [2] (setting [8]), 81% (active); in test [2] (at 50.0 µM), 96% (active). Besides, the growth inhibition in test [3] (setting [7]) was -10%; in test [3] (setting [8]) it was 64%; in test [3] (at 50.0 µM) it was 96.8% (active); in test [4] (setting [7]) it was 0%; in test [4] (setting [8]), 76% (active); in test [4] (at 50.0 µM) it was 95% (active). The growth inhibition in test [5] (setting [7]) is -15%; in test [5] (setting [8]), 79% (active); in test [5] (at 50.0 µM) it was 97.4% (active); in test [6] (setting [7]), 2%; in test [6] (setting [8]), 74% (active); in test [6] (at 50.0 µM), 96.2% (active).

On to `OC(CN1CCCCC1)c1ccc2c(ccc3ccccc32)c1` (stereo not given), for which the growth inhibition was 21% in test [1] (setting [7]); 54% in test [1] (setting [8]); 83% (active) in test [1] (at 50.0 µM); 6% in test [2] (setting [7]); 46% in test [2] (setting [8]); 50% in test [2] (at 50.0 µM). Besides, the growth inhibition in test [3] (setting [7]) was 35%; in test [3] (setting [8]), 75% (active); in test [3] (at 50.0 µM) it was 88.2% (active); in test [4] (setting [7]), 19%; in test [4] (setting [8]), 50%; in test [4] (at 50.0 µM) it was 75% (active). Moreover, the growth inhibition is 25% in test [5] (setting [7]); 69% in test [5] (setting [8]); 91.8% (active) in test [5] (at 50.0 µM); 22% in test [6] (setting [7]); 61% in test [6] (setting [8]); 87.5% (active) in test [6] (at 50.0 µM).

Turning to `CC(=O)Nc1ccc(N=C2c3ccccc3-c3ccc(NC(C)=O)cc32)cc1`, the growth inhibition was 2% in test [1] (setting [7]); 64% in test [1] (setting [8]); 98.4% (active) in test [1] (at 50.0 µM); 0% in test [2] (setting [7]); 52% in test [2] (setting [8]); 77.3% (active) in test [2] (at 50.0 µM). The growth inhibition is -2% in test [3] (setting [7]); 57% in test [3] (setting [8]); 98.5% (active) in test [3] (at 50.0 µM); 3% in test [4] (setting [7]); 28% in test [4] (setting [8]); 43.4% in test [4] (at 50.0 µM). The growth inhibition was -1% in test [5] (setting [7]); 53% in test [5] (setting [8]); 87.8% (active) in test [5] (at 50.0 µM); -5% in test [6] (setting [7]); 59% in test [6] (setting [8]); 98.2% (active) in test [6] (at 50.0 µM).
